Measured values as given in publication PMC4336329 (PLoS ONE, 2015).
About 14,000 (4.5%) of roughly 310,000 compounds showed an effect of 50% or more. Effects have a minus sign here. The entries come from a sample that favours strong results as a whole.

Target: human ether-à-go-go-related gene (hERG) potassium channel (human, UniProt Q12809)
Assay: primary screen, population patch clamp on CHO cells stably expressing hERG; higher = less effect of the substance
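Note: peak tail current of the secondary pulse compared with the same well before compound.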

Sequence of human ether-à-go-go-related gene (hERG) potassium channel (Q12809 whole entry, looked up): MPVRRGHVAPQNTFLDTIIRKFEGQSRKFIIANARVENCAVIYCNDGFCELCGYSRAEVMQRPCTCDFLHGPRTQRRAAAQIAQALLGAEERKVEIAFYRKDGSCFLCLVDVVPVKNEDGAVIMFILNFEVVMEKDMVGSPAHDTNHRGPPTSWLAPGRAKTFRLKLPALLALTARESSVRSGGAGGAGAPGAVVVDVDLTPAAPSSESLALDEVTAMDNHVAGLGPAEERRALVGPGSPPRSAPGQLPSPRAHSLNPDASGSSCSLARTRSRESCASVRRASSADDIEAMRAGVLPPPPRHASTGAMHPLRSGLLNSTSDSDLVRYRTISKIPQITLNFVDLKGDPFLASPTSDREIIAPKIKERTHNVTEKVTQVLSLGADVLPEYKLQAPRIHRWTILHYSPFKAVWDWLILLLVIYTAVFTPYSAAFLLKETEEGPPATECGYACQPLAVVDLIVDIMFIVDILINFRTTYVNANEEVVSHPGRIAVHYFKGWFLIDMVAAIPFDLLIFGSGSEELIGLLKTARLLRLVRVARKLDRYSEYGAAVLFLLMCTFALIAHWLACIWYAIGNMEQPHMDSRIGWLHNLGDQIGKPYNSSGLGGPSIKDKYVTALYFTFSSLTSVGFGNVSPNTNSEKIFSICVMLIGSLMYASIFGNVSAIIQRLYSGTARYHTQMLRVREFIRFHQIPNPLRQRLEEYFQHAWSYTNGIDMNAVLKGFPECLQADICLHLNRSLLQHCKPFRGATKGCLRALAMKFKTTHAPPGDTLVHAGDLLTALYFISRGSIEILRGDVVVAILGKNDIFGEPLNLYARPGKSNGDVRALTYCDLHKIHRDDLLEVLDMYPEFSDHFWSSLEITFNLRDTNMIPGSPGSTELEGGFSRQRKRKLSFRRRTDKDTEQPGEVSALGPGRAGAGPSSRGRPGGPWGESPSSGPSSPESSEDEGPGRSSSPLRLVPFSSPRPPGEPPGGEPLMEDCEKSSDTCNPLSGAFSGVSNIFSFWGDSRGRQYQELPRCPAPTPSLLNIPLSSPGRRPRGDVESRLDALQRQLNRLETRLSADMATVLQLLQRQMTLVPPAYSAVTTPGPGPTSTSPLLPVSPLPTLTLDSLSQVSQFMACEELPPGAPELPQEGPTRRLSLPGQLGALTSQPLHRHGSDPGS

Row | Compound | hERG current change (%, negative = inhibition) at 10uM [%]
1 | COc1cccc(O)c1CN1CCCC(C(=O)c2sccc2C)C1 (stereo not drawn) | -45.9
2 | O=C(c1ccc(S(=O)(=O)NCc2ccco2)cc1)N1CCN(Cc2ccc3c(c2)OCO3)CC1 | -32.5
3 | COC(=O)c1cc(O)cc(OC)c1C(=O)c1c(O)cc(C)cc1O | 4.87
4 | Cc1ccccc1NS(=O)(=O)c1cccc2nonc12 | 2.34
5 | CC(C)c1ccc(NC(=O)[C@@H](C)NC(=O)[C@@H]2Cc3ccccc3CN2)cc1 | -29.2
6 | O=C1CCCc2nn(-c3ccccc3)nc21 | 11.3
7 | COc1ccc(S(=O)(=O)c2cnc3ccc(OC)cc3c2N2CCC3(CC2)OCCO3)cc1 | -28.5
8 | Cc1c(C(=O)N2CCOCC2)sc2nc(-c3ccccc3)cn12 | -11.2
9 | Cn1ccnc1C(=O)c1cc(=O)c2ccccc2o1 | 8.14
10 | Cc1cccc(C)c1NC(=O)CN(C)C(=O)c1cc([N+](=O)[O-])ccc1N1CCOCC1 | 24.1
11 | Cc1cccc(-n2c3nc(=O)[nH]c(=O)c-3cc3cc([N+](=O)[O-])ccc32)c1 | -35.1
12 | CC(C)CCOP(=O)(c1ccc(N(C)C)cc1)C(O)c1ccc(C(C)C)cc1 (stereo not drawn) | 11.7
13 | Cc1c(O)ccc2c(CN3CCN(Cc4ccccc4)CC3)cc(=O)oc12 | -61.9
14 | O=C(NCCS(=O)(=O)N1CCN(c2ccc(F)cc2)CC1)c1ccco1 | -62.2
15 | Cc1c(NC(=O)C(C)OC(=O)CNC(=O)c2ccc(C(C)(C)C)cc2)c(=O)n(-c2ccccc2)n1C (stereo not drawn) | 13.2
16 | COc1ccc2c(Cl)c(C(N)=O)sc2c1 | 1.91
17 | O=C1C(=O)N(CCc2c[nH]c3ccccc23)C(c2cccnc2)/C1=C(/O)c1ccccc1 (stereo not drawn) | 2.24
18 | COCCCNC(=O)CS(=O)(=O)Cc1nc(-c2cccc(OC)c2)oc1C | 7.73
19 | CCCc1cc(NCc2ccccn2)n2nc(C)c(-c3ccccc3)c2n1 | 4.77
20 | COc1cccc(CC2(CO)CCCN(Cc3ccc(C)s3)C2)c1 (stereo not drawn) | -50.5
21 | CC1=C(C(=O)OC(C)(C)C)C(c2cccs2)NC(=O)N1 (stereo not drawn) | -0.0788
22 | CC(C(=O)NC1CCCc2ccccc21)N1CCN(c2ccc(F)cc2)CC1 (stereo not drawn) | -35.6
23 | O=C(COc1ccccc1)N1CCCC1 | 15.6

Row | Compound | hERG current change (%, negative = inhibition) at 10uM [%]
24 | CCc1ccc(N(CC(=O)NC(C)(C)C)C(=O)CNC(=O)c2cccs2)cc1 | 15.5
25 | C[C@@H](C(=O)O)[C@H]1C[C@]1(C)[C@H](NC(=O)OCc1ccccc1)c1ccccc1 | 4.41
26 | CCN1CC(CN(C)Cc2nc(-c3ccc(C(F)(F)F)cc3)oc2C)CC1=O (stereo not drawn) | -51.5
27 | O=C(O)c1cc([N+](=O)[O-])ccc1N1CCCCC1 | -1.28
28 | COc1ccc(C(CCN2CCN(c3ccccc3)CC2)c2c(OC)cc(OC)c3c(-c4ccccc4)cc(=O)oc23)cc1 (stereo not drawn) | -9.55
29 | CSc1ccccc1C(=O)NCCS(=O)(=O)N1CCN(c2ccc(F)cc2)CC1 | -67.6
30 | CC(C)c1ccc(NC(=O)[C@H](NC(=O)[C@@H]2Cc3ccccc3CN2)c2ccccc2)cc1 | -6.39
31 | O=C(CSc1ccc(Cl)cc1)N1CCC(c2nc3ccccc3s2)CC1 | -59.7
32 | COC(=O)Nc1ccc(S(=O)(=O)NNC(=O)c2c(O)c3ccccc3n(C)c2=O)cc1 | 25.9
33 | CC1=C(C)CC(C(=O)NCCc2ccccc2)C(C(=O)O)C1 (stereo not drawn) | -10.8
34 | CCOc1ccc(NC2OCC(O)C(O)C2O)c([N+](=O)[O-])c1 (stereo not drawn) | 33.2
35 | CCOc1ccc(NC(=S)NCCCc2ccccc2)cc1 | -12.4
36 | O=Cc1ccc2noc(-c3ccc(Cl)cc3)c2c1 | -1.22
37 | COc1cc(OC)cc(-c2nc(-c3ccccc3)no2)c1 | 5.45
38 | CCN1CCCC(CO)(Cc2ccccc2)C1 (stereo not drawn) | 13.3
39 | Cc1ccccc1OCC(=O)Nc1cc(Cl)ccc1Oc1ccccc1 | 0.121
40 | FC(F)(F)c1cccc(N2CCN(C3CC4CCC3C4)CC2)c1 (stereo not drawn) | -1.68
41 | C[C@@H](CN1C2=NC[C@H](Cc3ccccc3)N2C[C@H]1Cc1ccc(O)cc1)NC(=O)CCC1CCCCC1 | -71.2
42 | CCN1CCN(C(=O)c2ccc(COc3ccc(Cl)cc3)o2)CC1 | -52.5
43 | COc1ccccc1N1CCN(C2CCCN(Cc3cccc(O)c3)C2)CC1 (stereo not drawn) | -9.65
44 | CSCc1ccc(C(=O)NC(C)c2ccc(-n3ccnc3)cc2)cc1 (stereo not drawn) | -56
45 | C=CCOc1nc2c(c(=O)n(C)c(=O)n2C)n1Cc1ccccc1Cl | -6.73
